# Source: PubChem (National Center for Advancing Translational Sciences (NCATS))
# SMN2 splice enh = enhancers of SMN2 splice variant expression. HEK293 SMN2-luciferase splicing reporter, luminescence, 30-36 h. Potency, µM (titrated, usually from 46.1 µM), for inactives: at the top dose activity change, positive = activation, most hits filed as activators. hit rate 2.8% among 210,000. AID 1458; also: % of control where 0% means no effect; nearly all actives have a fitted effect of over 55% in size
#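 HEK293 cells carry an SMN2 minigene-luciferase reporter in which exon 7 inclusion puts luciferase in frame. Cells were seeded at 2000 cells/well, attached for 10-12 hours, then exposed to compounds for 30-36 hours at 37C before ONE-Glo luminescence.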
# FLuc modulator = inhibits or activates purified firefly luciferase, miR-21 counter-screen. purified FLuc, Km substrates, luminescence inhibition. Potency, µM (doses to about 57.5 µM), inactives show at the highest dose activity change, negative = inhibition, actives largely listed as inhibitors. hit rate 6.9% among 360,000. AID 588342;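 also: plate controls were vehicle for no effect and reference inhibitor for full effect; nearly all actives have a fitted effect of over 55% in size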
# Target sequence (P08659 whole entry, looked up): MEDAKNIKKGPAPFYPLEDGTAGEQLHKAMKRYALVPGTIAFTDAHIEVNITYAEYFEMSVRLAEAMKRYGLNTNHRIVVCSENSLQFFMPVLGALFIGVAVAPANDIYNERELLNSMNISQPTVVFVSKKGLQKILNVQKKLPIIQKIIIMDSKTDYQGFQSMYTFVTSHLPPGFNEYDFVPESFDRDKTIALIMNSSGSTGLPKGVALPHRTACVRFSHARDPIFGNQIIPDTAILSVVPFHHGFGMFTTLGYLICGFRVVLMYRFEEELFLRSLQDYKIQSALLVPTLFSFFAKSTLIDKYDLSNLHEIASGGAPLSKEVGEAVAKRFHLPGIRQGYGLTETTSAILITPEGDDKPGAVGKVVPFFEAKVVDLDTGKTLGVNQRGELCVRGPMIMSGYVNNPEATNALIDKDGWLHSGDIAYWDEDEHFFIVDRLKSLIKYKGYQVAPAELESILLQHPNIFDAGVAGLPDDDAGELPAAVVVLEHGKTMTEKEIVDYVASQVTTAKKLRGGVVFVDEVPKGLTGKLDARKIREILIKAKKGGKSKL
#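 Purified P. pyralis luciferase, 10 nM final, with Km-level 10 uM D-luciferin and 10 uM ATP in 50 mM Tris acetate pH 7.5, 10 mM Mg acetate, 0.01% Tween-20, 0.05% BSA; 6-point qHTS titration about 60 µM downward; luminescence read.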
# NPC1 promoter act = NPC1 promoter activation | hit rate 2.4% among 320,000 | Huh7 NPC1 promoter luciferase reporter, 24 h | Potency, µM (series often up to 9.22 µM), for the others: top-dose activation, most hits filed as activators; also: % of control where 0% means no effect; nearly all actives have a fitted effect of over 60% in size
#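 Huh7 cells stably carrying NPC1 promoter–luciferase, plated in Opti-MEM with 10% FBS for 2 h, were exposed to compound in DMSO for 24 h at 37 °C; luciferase reagent was added for 10 min and luminescence read.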
# ELG1 genotoxic = genotoxicity induction in ELG1-luciferase HEK293T cells | AID 504466 | Potency, µM (highest dose often 46 µM), for the others: top-dose activity change, positive = activation, most hits filed as activators | hit rate 1.3% among 330,000 | HEK293T ELG1-luciferase reporter, luminescence, 16 h; also: % of control where 0% means no effect; nearly all actives have a fitted effect of over 60% in size
#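 Genotoxicity was scored as increased ELG1-luciferase reporter signal, measured by ONE-Glo luminescence (30 min, room temperature). Compound or vehicle exposure of the HEK293T reporter cells lasted 16 hr at 37°C.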
# p53 reactivation = re-activators of mutant p53; hit rate 0.063% among 320,000; Potency, µM (top dose mostly 92.2 µM), without a hit: at the highest dose activity change, positive = activation, most hits filed as activators; H1299 p53-A138V BP100-luciferase reporter, luminescence, 24 h; also: % of control where 0% means no effect; nearly all actives have a fitted effect of over 45% in size
#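 p53-null H1299 cells stably carrying temperature-sensitive p53-A138V and a BP100-luciferase reporter were pinned with compounds (4-point, 1:5 series) and held 24 hrs at 37 deg C. Luminescence was read 10 min after detection reagent.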
# Rab9 prom act = Rab9 promoter activation | hit rate 2.8% among 320,000 | Huh7 Rab9 promoter-luciferase reporter, luminescence, 24 h | AID 485297 | Potency, µM (highest dose often 9.22 µM), without a hit: top-dose activation, negative = inhibition, actives largely listed as activators; also: % of control where 0% means no effect; nearly all actives have a fitted effect of over 60% in size
#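 Luciferase signal after 10 min detection reagent at ambient indicates Rab9 promoter upregulation; stably transfected Huh7 cells were treated 24 h with compound in DMSO at 37 °C, 5% CO2.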
# An asterisk follows results filed as active; ? = inconclusive; / = not tested or not shown; [ ] = another dose, or the depositor's remark. Hits are enriched below; roughly 7.4% of the tested compounds scored in any of these assays. Calls follow the shape of the dose curve; as a rule, active = well fitted curve in the direction sought with a large enough effect; inconclusive = small, poorly fitted or top-dose-only effect, or another doubt; inactive = no such curve, though single readings can be large; an effect the other way counts as inactive or inconclusive. Potency is read from the fitted curve at half-maximal effect.
SMILES,SMN2 splice enh,FLuc modulator,NPC1 promoter act,ELG1 genotoxic,p53 reactivation,Rab9 prom act
CC/C(=N\Nc1ccc([N+](=O)[O-])cc1[N+](=O)[O-])c1ccc(O)cc1,/,-1%,0%,-1%,-5%,-2%
Cc1cccc(NC(=O)c2cc(C)nc3ccccc23)c1,/,-1%,0%,3%,-6%,-2%
CCCCOC(=O)Nc1ccc(C(=O)OCCC)cc1,-11%,19µM*,23%,?,10%,6%
CCCCC[C@H](O)/C=C/C=C/C=C/[C@@H](O)C/C=C\CCCC(=O)O,-9%,/,/,/,/,/
O=C(CSc1ccccn1)Nc1ccc2c(c1)CCC2,/,12µM*,17%,?,8%,?
Cc1ccnc(N2CCCC(C(=O)Nc3ccc(C)c(C)c3)C2)n1 (centres undefined),/,1%,3%,-18%,-3%,-1%
Cn1c(=O)oc2cc(S(=O)(=O)N3CCC(C(=O)N4CCN(c5ccccc5F)CC4)CC3)ccc21,-10%,1%,/,/,/,/
N/C(=N\OC(=O)CCCc1ccccc1)c1cccnc1,4%,17µM*,-2%,4%,17%,-1%
Cn1c(=O)c2c(nc(N3CCOCC3)n2Cc2cccc(Br)c2)n(C)c1=O,-1%,1%,/,/,/,/
O=C(Nc1ccc(CN2CCOCC2)cc1)c1ccc2ccccc2c1,/,8.5µM*,1µM*,?,?,1.4µM*
CCN(CC)c1ccc(/C=N/N=C(N)N)c(O)c1,-37%,-5%,-11%,10%,2%,-19%
Cc1ccc(C2=NN(S(C)(=O)=O)C(c3ccc4c(c3)OCO4)C2)cc1 (centres undefined),18µM*,1.7µM*,3.5µM*,5.2µM*,?,2.5µM*
COc1ccc(O)c(C(=O)c2cnn(-c3ccc(Cl)cc3)c2)c1,/,17µM*,4%,4%,6%,18%
CC(C)c1ccc(-c2cc(C(=O)NN3CCN(C)CC3)c3ccccc3n2)cc1,?,0.6µM*,?,?,?,?
COc1cc(Nc2cc(C)nc3ncnn23)cc(OC)c1,?,1%,-17%,23µM*,-3%,1%
c1ccc2nc(-c3ccncc3)ccc2c1,20%,?,?,?,10%,?
Cc1ccc2oc(-c3cccc(NC(=O)/C=C/c4cccc([N+](=O)[O-])c4)c3C)nc2c1,13µM*,3.4µM*,?,0%,?,4.5µM*
O=C(O)c1cccc(N/N=C/c2cccnc2)c1,8.9µM*,2.4µM*,?,0%,6%,0.32µM*
CCn1nc(C(=O)OCC(=O)NCC(C)C)c2ccccc2c1=O,-4%,-2%,-5%,3%,2%,1%
O=C(Nc1ccccc1)c1ccc2c(c1)OCCO2,18µM*,4.3µM*,0.71µM*,?,?,1.6µM*
CN1/C(=C\C(=O)c2cccnc2)Sc2ccccc21,14µM*,9.5µM*,2.5µM*,?,0%,2.2µM*
C[C@@]1(C(NC(=O)c2cccs2)c2ccc(-c3ccccc3)cc2)C[C@H]1C1CCCCC1 (some centres undefined),-10%,/,/,/,/,/
CC(=O)Nc1cccc(OCC(=O)NC(C)c2ccc3ccccc3c2)c1 (centres undefined),/,1%,-4%,-1%,-5%,0%
Cc1cccc(-c2nc(Nc3ccc(N4CCOCC4)cc3)c3ccccc3n2)c1,1%,?,1%,-6%,-5%,-2%
NNc1ccc(Cl)c(C(=O)O)c1,/,12µM*,1.3µM*,?,?,1.3µM*
SMILES,SMN2 splice enh,FLuc modulator,NPC1 promoter act,ELG1 genotoxic,p53 reactivation,Rab9 prom act
CCOCCCNC(=O)C1(O)c2cc(Br)ccc2NC(=O)N1c1ccc(OCC)cc1 (centres undefined),/,-2%,0%,-3%,1%,-11%
Cc1ccsc1C(=O)N/N=C/C=C/c1ccccc1[N+](=O)[O-],-6%,?,17%,?,5%,?
COc1ccc(Cl)cc1C(=O)Nc1nc2ccc(S(C)(=O)=O)cc2s1,/,-5%,21%,?,17%,0%
N=C1S/C(=C\c2cn[nH]c2-c2ccc(F)cc2)C(=O)N1c1ccccc1F,13µM*,?,3.2µM*,10%,?,4µM*
O=C(Nc1ccc(Br)cc1)N1CCCC(O)C1 (centres undefined),4%,-10%,10%,14%,11%,20%
CCN(c1ccccc1)C(CNS(=O)(=O)c1ccccc1)c1ccccc1 (centres undefined),-6%,-10%,/,/,/,/
COc1ccc(COc2cccnc2N)cc1,/,?,?,9%,8%,?
O=C(COC(=O)c1ccc2ccccc2n1)c1ccccc1,-20%,6.7µM*,-2%,-17%,-3%,-3%
C(=N\Nc1ncnc2ccccc12)/c1ccccc1,16µM*,3µM*,29%,?,27%,2.8µM*
O=C(Nc1ccc(-c2nc3cccnc3s2)cc1)c1ccc(Cl)nc1,/,?,0.89µM*,10%,6%,0.71µM*
Cc1ccc(-c2c(CN3CCN(c4cccc(C(F)(F)F)c4)CC3)csc2C)cc1,/,1%,/,/,/,/
Cc1cccc(Cn2cnc3c(sc4nc(C)cc(C)c43)c2=O)c1,/,-5%,-3%,2%,-7%,11%
O=S(=O)(c1ccccc1F)N1CCN(c2nc3ccccc3s2)CC1,/,-6%,25%,6%,4%,?
O=C(Nc1ccccc1)c1nc2ccccc2s1,3.2µM*,1.1µM*,2.8µM*,2.9µM*,?,2.5µM*
Cc1ccc(-c2cc(C(=O)NCCN3CCOCC3)no2)cc1,-4%,?,2%,6%,-5%,3%
COc1ccc(/C=C/c2cc(C(F)(F)F)[nH]c(=O)n2)cc1OC,/,?,-5%,1%,-3%,-1%
COc1ccc(NC(=O)Nc2nnc(N3CCC(C)CC3)s2)cc1OC,-11%,?,-1%,5%,3%,-3%
COc1ccc(-c2nc(C)c(CCNC(=O)c3cccs3)s2)cc1,/,27µM*,/,/,/,/
O=C(/C=C/c1ccc(F)cc1)NCCC1=CCCCC1,?,15µM*,?,13%,-1%,?
N/C(=N\OC(=O)c1cc(Br)ccc1Cl)c1cccnc1,19%,21µM*,?,12%,6%,?
Cc1ccc(NC(=O)c2c(C)nc3ccccn23)cc1C,13µM*,8.5µM*,3.2µM*,-1%,16%,1.8µM*
Cc1cc(N2CCN(C)CC2)nc2ccc(NC(=O)Nc3ccccc3Br)cc12,/,1.5µM*,/,/,/,/
O=[N+]([O-])c1cccc(-c2nnc(-c3ccccc3)o2)c1,20µM*,15µM*,2.8µM*,?,5%,2.2µM*
CCOC(=O)N1CCN(c2ccc(C(=O)CC)cc2F)CC1,-11%,-1%,0%,7%,7%,-4%
CC#CCN1c2ccccc2[C@]23C[C@@H](C(=O)OC)N(S(=O)(=O)c4cccs4)C2=NC(C(=O)OC)=C(C(=O)OC)[C@H]13,6%[9.22 µM],/,/,/,/,/
